Source: PubChem BioAssay AID624330 (Southern Research Specialized Biocontainment Screening …, 2012)
In all, about 340,000 compounds went through this assay and about 2,100 (0.62%) were called active.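 Rule for the calls: active = first-screen hits whose inhibition reached a set limit at any dose in the follow-up dose series; inconclusive = inhibition above the set first-screen limit but never retested; inactive = the rest.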 These entries were drawn from the full list. Potency and affinity values are given separately.

These compounds were tested against Rac GTPase-activating protein 1 (Homo sapiens) (UniProt Q9H0H5) (assay: MgcRacGAP GTPase-activating activity inhibitors, confirmation, biochemical, ADP Hunter fluorescence, primary and confirmatory (AID 624330;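 note: fluorescence reports GDP produced by GAP-driven GTP hydrolysis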)). Conditions: MgcRacGAP-stimulated Rac1 GTP hydrolysis, at 30 µM, hits give high values, GST-tagged Rac1 F28L mutant substrate.
Sequence of Rac GTPase-activating protein 1 (Homo sapiens) (Q9H0H5 whole entry, looked up): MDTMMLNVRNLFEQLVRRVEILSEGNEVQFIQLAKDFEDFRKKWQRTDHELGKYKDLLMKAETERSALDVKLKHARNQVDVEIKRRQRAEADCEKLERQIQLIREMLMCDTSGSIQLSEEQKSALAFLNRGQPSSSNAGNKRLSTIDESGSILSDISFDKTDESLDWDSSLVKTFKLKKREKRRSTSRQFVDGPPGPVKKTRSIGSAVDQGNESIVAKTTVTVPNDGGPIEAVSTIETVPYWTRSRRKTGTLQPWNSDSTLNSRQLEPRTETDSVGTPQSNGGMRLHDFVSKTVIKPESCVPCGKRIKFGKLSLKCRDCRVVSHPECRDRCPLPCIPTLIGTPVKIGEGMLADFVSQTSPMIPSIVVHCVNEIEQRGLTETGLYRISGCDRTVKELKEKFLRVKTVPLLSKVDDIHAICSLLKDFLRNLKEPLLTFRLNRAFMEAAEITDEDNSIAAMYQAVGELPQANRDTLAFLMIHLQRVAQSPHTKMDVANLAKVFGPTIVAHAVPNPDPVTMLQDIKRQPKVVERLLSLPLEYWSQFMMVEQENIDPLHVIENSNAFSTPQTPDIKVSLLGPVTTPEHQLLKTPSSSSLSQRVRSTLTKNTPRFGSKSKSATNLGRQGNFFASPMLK

inhibition, inactive:
COCC(=O)N1C[C@H]2CON(C)[C@H]2C[C@H]1c1cccc(-c2ccccc2OC)c1 15.1%
CCOP(=O)(OCC)c1ccc2c(c1)C(=O)c1ccccc1CC2 9.38%
CCOc1ncccc1C(=O)OCc1c(F)cccc1Cl -3.89%
CC(C)(C)C(=O)Nc1c2c(nn1-c1ccc(F)cc1)CSC2 11%
CCCc1ccc2oc(C(=O)NCCN3CCCC(C(N)=O)C3)c(C)c2c1 (stereo not given) -11.6%
COc1ccc2ccccc2c1CNCCCN1CCOCC1 5.19%
CN1CCN(/N=C/c2nc(-c3ccccc3Cl)n3ccccc23)CC1 21.2%
O=Cc1nc(-c2ccccc2Cl)n2ccccc12 3.46%
CSc1ccc(/C=N/N2CCN(C)CC2)cc1 11.3%
CN1CCN(/N=C/c2ccc(-c3ccccc3)cc2)CC1 13.1%
O=Cc1nc(-c2ccc(Cl)cc2)n2ccccc12 -3.25%
CC(C)(C)c1ccc(-c2nc(C=O)c3ccccn23)cc1 -4.54%
CN1CCN(/N=C/c2nc(-c3cccc([N+](=O)[O-])c3)n3ccccc23)CC1 12.2%
O=C(O)/C=C/c1nc(-c2ccccc2)n2ccccc12 16.7%
CSCC[C@H](NC(=O)C1CCC(CNC(=O)[C@@H]2CCCN2C(=O)OC(C)(C)C)CC1)C(=O)O (stereo not given in full) 0.46%
Cc1ccccc1COCCN1CCN(S(=O)(=O)c2ccccc2)CCC1=O 12.5%
CC(C)Oc1ccc(C(=O)Nc2ccc([N+](=O)[O-])cc2)cc1 11.4%
Cc1cc(=O)oc2cc(NC(=O)c3ccccc3Cl)ccc12 9.35%
CCCc1c(C(=O)N/N=C/C=C/c2ccccc2)nnn1-c1nonc1N 15.9%
O=C(Oc1cccnc1)c1cc(S(=O)(=O)N2CCCCC2)ccc1Cl 2.68%
COc1ccc(OC(=O)c2cccc(S(=O)(=O)N3CCCC3)c2)cc1 15.8%
O=[N+]([O-])c1ccc(C2=Nn3c(Cn4nnc5ccccc54)nnc3SC2)cc1 10.3%
C=C(C)COc1ccc(-c2nc(N)ncc2Oc2ccc(OC)cc2)c(O)c1 -7.13%
COc1cccc(Oc2cnc(N)nc2-c2ccc(OC)cc2O)c1 6.49%
CCOc1ccc(-c2nc(N)ncc2Oc2ccc(OC)cc2)c(O)c1 1.9%
COc1cccc(Oc2cncnc2-c2ccc(OC)cc2O)c1 8.42%
CCOc1ccc(-c2[nH]ncc2Oc2ccccc2OCC)c(O)c1 6.69%
C=C(C)COc1ccc(-c2nc(N)ncc2Oc2ccccc2OCC)c(O)c1 10.4%
Cc1ccc(S(=O)(=O)N2CCOCC2)cc1C(=O)OCC(=O)NC1CCCC1 3.52%
CC(C)(C)NC(=O)NC(=O)COC(=O)CNC(=O)c1cccc(F)c1 0.76%
CCOC(=O)Cc1csc(NC(=O)CN2CCOCC2)n1 5.22%
O=C1NC2(CCc3ccccc32)C(=O)N1CCOc1ccc(Cl)cc1 (stereo not given) 2.47%
CCN(C1CCS(=O)(=O)C1)S(=O)(=O)c1ccc(Cl)s1 (stereo not given) 4.17%
CCOC(=O)C1=C(O)CSC1=Nc1cccc2ccccc12 1.02%
c1ccc2nc3ccccc3nc2c1 2.14%
Cc1ccc(CN2CCN(C(=O)c3cccc4ccccc34)CC2)cc1 23.8%
COc1ccc(OC)c(CN2CCN(C(=O)c3cccc4ccccc34)CC2)c1 13.1%
Cc1cccc(CN2CCN(C(=O)c3cccc4ccccc34)CC2)c1 15.3%
COc1cccc(CN2CCN(C(=O)c3cccc4ccccc34)CC2)c1OC 17.9%
Cc1cc(C)c(C)c(OCCCN(C)C)c1 17%
CSc1nnnn1-c1cccc(O)c1 -2.6%
Cc1cc(Cl)ccc1Oc1ncnc2onc(C)c12 4.86%
CCOCCCNC(=O)c1ccc(OC2CCN(C(C)=O)CC2)c(OC)c1 9.51%
COCc1cc(NCc2ccc(Cl)cc2)nc(C)n1 5.03%
COCc1cc(Sc2ccc(Cl)cc2)nc(C)n1 3.56%
CN(C1=NC(=O)C(CC(=O)O)S1)c1ccc(O)cc1 (stereo not given) 2.49%
CC(C)(C)c1ccc(C2=NC(=O)C(CC(=O)O)S2)cc1 (stereo not given) 10.5%
Cc1nn(CC(=O)NCC(C)c2ccccc2)c(=O)c2cc3occc3n12 (stereo not given) 10%
Cc1ccc(-c2csc3ncnc(SCC(=O)c4ccc5c(c4)OCCO5)c23)cc1 1.98%
CC1Cc2ccccc2N1C(=O)COc1ccc2c(c1)OCO2 (stereo not given) -12.8%
CC(=O)N1CCN(c2ccc(NCc3ccc(-c4ccc(Br)cc4)o3)cc2)CC1 5.41%
CC(=O)c1ccc(N2CCN(C(=S)NCc3ccco3)CC2)cc1 3.83%
CC(=O)N1CCN(c2ccc(NCc3ccc(-c4cccc(Cl)c4)o3)cc2)CC1 15%
CC(=O)N1CCN(c2ccc(NC(=O)c3ccco3)cc2)CC1 8.89%
COc1ccc(N2CCN(C(CNC(=O)OCc3ccccc3)c3ccco3)CC2)cc1 (stereo not given) 23%
COc1ccc(C2(C)NC(=O)N(CC(=O)Nc3c(C)n(C)n(-c4ccccc4)c3=O)C2=O)cc1 (stereo not given) -6.4%
CC(C)(C)OC(=O)C[C@@H]1C/C=C\C[C@H](CC(=O)N(CCO)Cc2ccccc2)C(=O)N[C@H](Cc2ccccc2)COC1=O -1.04%
N#C/C(=C\c1ccc(-c2ccc(C(=O)O)cc2)o1)c1nc2ccccc2[nH]1 2.64%
N#C/C(=C\c1ccc(N2CCOCC2)c([N+](=O)[O-])c1)c1nc2ccccc2[nH]1 1.39%
N#C/C(=C\c1ccc(Sc2ccccc2)o1)c1nc2ccccc2[nH]1 11.4%
N#C/C(=C\c1cc([N+](=O)[O-])c(N2CCOCC2)cc1N1CCOCC1)c1nc2ccccc2[nH]1 6.08%
CC1CN(C(=O)COC(=O)c2ccc3ccccc3c2)CC(C)O1 (stereo not given) 8.18%
CCCCOC(=O)c1cccc(NC(=O)CC)c1 -6.05%
O=C(C[C@H]1C/C=C\C[C@H](NC(=O)OCC2c3ccccc3-c3ccccc32)C(=O)OC[C@H](Cc2ccccc2)NC1=O)N[C@H](CO)Cc1ccccc1 3.81%
CC(OC(=O)CC(C)c1ccccc1)C(=O)Nc1ccc(Cl)cn1 (stereo not given) 4.3%
COc1ccc(/C=C/c2nc(N)nc(-c3ccccc3O)n2)cc1OC 4.75%
COc1cc(/C=N/n2c(C)nc3ccccc3c2=O)cc(OC)c1O 7.15%
COc1ccc(/C=C/c2nc3ccccc3c(=O)n2-c2cccc(C(=O)O)c2)cc1 6.96%
COc1ccc(-n2c(/C=C3\C(=O)N(C)c4ccccc43)nc3ccccc3c2=O)cc1 9.39%
C/C=C/c1ccc(O)c(OC)c1 21.3%
COc1ccc(/C=N/n2c(C)nc3ccccc3c2=O)cc1OC 3.76%
CCCc1nc2ccccc2c(=O)n1/N=C/c1ccccc1O 11.4%
CCCc1nc2ccccc2c(=O)n1/N=C/c1ccc(O)cc1 6.59%
O=C(CN1CCN(C(=O)C2CCCO2)CC1)Nc1cc(C(F)(F)F)ccc1Cl (stereo not given) 4.9%
CCOC(=O)C1CCN(C(=O)c2cc(S(=O)(=O)N3CCCCCC3)ccc2OC)CC1 0.78%
CCCCNC(=O)NC(C(=O)OC)C12CC3CC(CC(C3)C1)C2 (stereo not given) 0.62%
CCCN(CCC)CCNS(=O)(=O)c1ccc2c(c1)CCN2C(=O)C1CCC1 12.9%
CCCCN(CCCC)S(=O)(=O)c1ccc(NS(=O)(=O)c2ccc(NC(C)=O)cc2)cc1 5.52%
COc1ccc(-c2nn(-c3ccccc3)cc2C(=O)NC2CCCCC2C)cc1 (stereo not given) 7.37%
CCOCCCNC(=O)C1CCCN(S(=O)(=O)c2ccc(-n3cnnn3)cc2)C1 (stereo not given) 1.87%
CCOC(=O)c1ccc(NC(=S)NCCCn2ccnc2)cc1 -38.2%
COc1ccc(CCN2CN(S(=O)(=O)c3ccccc3)c3nc4ccccc4nc32)cc1OC 2.57%
CCOc1ccc(NC(=S)N(Cc2ccc(N(C)C)cc2)Cc2ccco2)cc1 1.67%
O=C(O)C1CCCN1S(=O)(=O)c1ccc2ccccc2c1 (stereo not given) -1.39%
COC(=O)c1cccc(NS(=O)(=O)c2ccc(OC)c(OC)c2)c1C 4.85%
O=C(CCCc1cccs1)Nc1nc(-c2ccc(F)cc2)cs1 9.23%
O=C(c1cccs1)N1CCN(c2ncc(C(F)(F)F)cc2Cl)CC1 8.94%
O=C(Cc1ccc(Cl)cc1)Nc1ccc2c(c1)C(=O)NC2=O 10.3%
COc1ccc(-c2c(-c3ccsc3)oc(=O)c3cc(OC)c(OC)cc23)cc1 3.56%
CCOc1cc(/C=C/c2nc3ccccc3c(=O)[nH]2)ccc1O 11.1%
COc1ccc(/C=N/Nc2nc3ccccc3c(=O)n2-c2ccccc2)cc1OC 8.28%
O=C(O)c1ccc(-n2c(/C=C/c3ccccc3)nc3ccccc3c2=O)cc1 -4%
COc1cc(/C=C/c2ccc3cccc(O)c3n2)cc(OC)c1OC 3.89%
COc1ccc(/C=C/c2ccc3cccc(O)c3n2)cc1Br 5.56%
O=C(O)c1cccc(-n2c(/C=C/c3ccccc3)nc3ccccc3c2=O)c1 -7.35%
